Laboratory results published in PubChem BioAssay (Tox21).
Inconclusive results are not listed. Active and inactive are the calls of the source. Unless noted, calls follow the shape of the dose curve; as a rule, active = well fitted curve in the direction sought with a large enough effect in the repeat runs; inconclusive = weak or mixed curves; inactive = no such curve, though single readings can be large; an effect the other way counts as inactive or inconclusive.

Columns and labels:
[1] = target: Peroxisome proliferator-activated receptor delta (Homo sapiens) (UniProt Q03181); experiment: qHTS assay to identify small molecule agonists of the peroxisome proliferator-activated receptor delta (PPARd) signaling pathway (AID 743212; calls by dose curve; also: % is scaled to controls: 0 for no effect and ±100 for the full control effect)
Peroxisome proliferator-activated receptor delta (Homo sapiens), sequence (Q03181 whole entry, looked up): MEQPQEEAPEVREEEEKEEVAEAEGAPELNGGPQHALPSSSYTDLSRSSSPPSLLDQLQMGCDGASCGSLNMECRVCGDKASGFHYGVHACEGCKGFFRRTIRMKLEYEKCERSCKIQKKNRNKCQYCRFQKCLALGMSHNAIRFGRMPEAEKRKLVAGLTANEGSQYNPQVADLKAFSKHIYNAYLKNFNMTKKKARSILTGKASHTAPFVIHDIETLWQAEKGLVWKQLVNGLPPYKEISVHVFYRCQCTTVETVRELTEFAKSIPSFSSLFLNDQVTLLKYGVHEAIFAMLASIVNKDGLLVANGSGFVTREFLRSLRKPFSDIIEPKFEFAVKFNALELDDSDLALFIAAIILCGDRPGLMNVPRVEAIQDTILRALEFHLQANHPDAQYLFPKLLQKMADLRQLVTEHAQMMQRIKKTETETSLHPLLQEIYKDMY
In short: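 HEK293H UAS-bla reporter cells, human PPARd system; compounds delivered in DMSO after 5 h plating, then at 37 C. Beta-lactamase FRET read, 2 h RT substrate step.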

[2] = qHTS assay to identify small molecule antagonists of the peroxisome proliferator-activated receptor delta (PPARd) signaling pathway - cell viability counter screen (AID 743213); also: % is scaled to controls: 0 for no effect and ±100 for the full control effect; nearly all actives have a fitted effect of over 50% in size
In short: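 Same-well viability: cells pre-incubated 5 h, dosed with compound plus 300 nM L165041, kept 17 h at 37 C, FRET substrate 2 h RT, then CellTiter-Glo 30 min RT and luminescence.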

[3] = target: Peroxisome proliferator-activated receptor delta (Homo sapiens) (UniProt Q03181); experiment: qHTS assay to identify small molecule antagonists of the peroxisome proliferator-activated receptor delta (PPARd) signaling pathway (AID 743215; active = well fitted inhibition curve with a large enough effect in the signal ratio in the repeat runs, not every such curve was filed as active; the % refers to the signal ratio;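 also: cells stimulated with agonist L165041 at 300 nM final during compound exposure; series mostly up to about 62 µM; % is scaled to controls: 0 for no effect and ±100 for the full control effect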)
In short: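 Read-out is beta-lactamase FRET fluorescence, measured 2 h after substrate addition at room temperature. Beforehand, UAS-bla HEK293H cells carrying the PPARd reporter were exposed to compounds with L165041 at 300 nM final for 17 h at 37 C.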

[4] = qHTS assay to identify small molecule agonists of the farnesoid-X-receptor (FXR) signaling pathway - cell viability counter screen (AID 743218); also: % is scaled to controls: 0 for no effect and ±100 for the full control effect; nearly all actives have a fitted effect of over 45% in size
In short: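 HEK 293T FXR-bla cells; 5 h pre-incubation, 16 h compound exposure at 37 C; LiveBLAzer substrate 2 h RT, then CellTiter-Glo 30 min RT, luminescence.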

[5] = qHTS assay to identify small molecule antagonists of the farnesoid-X-receptor (FXR) signaling pathway - cell viability counter screen (AID 743221; active = well fitted cell-killing curve with a large enough effect in the repeat runs, not every such curve was filed as active; also: % is scaled to controls: 0 for no effect and ±100 for the full control effect; nearly all actives have a fitted effect of over 50% in size)
In short: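 GeneBLAzer FXR-UAS-bla HEK 293T cells, compound plus chenodeoxycholic acid (50 uM final), 16 h at 37 C. CellTiter-Glo added to the same wells after the beta-lactamase read; luminescence read after 30 min at room temperature as viability.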

[6] = target: Vitamin D3 receptor (Homo sapiens) (UniProt P11473); experiment: qHTS assay to identify small molecule agonists of the vitamin D receptor (VDR) signaling pathway (AID 743222; calls by dose curve; also: % is scaled to controls: 0 for no effect and ±100 for the full control effect)
Vitamin D3 receptor (Homo sapiens), sequence (P11473 whole entry, looked up): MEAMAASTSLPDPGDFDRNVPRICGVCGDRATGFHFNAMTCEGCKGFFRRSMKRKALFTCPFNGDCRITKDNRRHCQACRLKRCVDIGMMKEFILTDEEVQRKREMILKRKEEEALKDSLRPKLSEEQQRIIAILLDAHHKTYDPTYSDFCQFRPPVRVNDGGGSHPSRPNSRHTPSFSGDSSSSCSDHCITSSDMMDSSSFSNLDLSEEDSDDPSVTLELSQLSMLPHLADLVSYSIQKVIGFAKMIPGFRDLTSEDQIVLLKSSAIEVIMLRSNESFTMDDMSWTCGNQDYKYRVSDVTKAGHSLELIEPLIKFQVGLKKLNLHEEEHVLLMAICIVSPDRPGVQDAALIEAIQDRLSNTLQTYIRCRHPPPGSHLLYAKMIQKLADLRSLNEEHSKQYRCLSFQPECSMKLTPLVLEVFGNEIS
In short: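 VDR-bla cells, 2,000/well; 4 h preincubation 37C; cpd (DMSO) 16 h; LiveBLAzer B/G substrate 2 h RT; fluorescence intensity read.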

[7] = qHTS assay to identify small molecule agonists of the vitamin D receptor (VDR) signaling pathway - cell viability counter screen (AID 743224); also: series mostly up to about 63 µM; % is scaled to controls: 0 for no effect and ±100 for the full control effect; nearly all actives have a fitted effect of over 50% in size
In short: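 Luminescence from CellTiter-Glo, read after 30 min at room temperature, reports viability of VDR-bla cells treated with compounds for 16 h at 37C in the wells used for the beta-lactamase FRET read.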

[8] = qHTS assay to identify small molecule antagonists of the vitamin D receptor (VDR) signaling pathway - cell viability counter screen (AID 743225); also: % is scaled to controls: 0 for no effect and ±100 for the full control effect; nearly all actives have a fitted effect of over 50% in size
In short: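 VDR-UAS-bla HEK 293T cells were plated and incubated 4 h at 37C, then dosed with compound plus 3 nM (final) 1-alpha,25-dihydroxyvitamin D3 for 16 h. After the 2 h beta-lactamase read, viability in the same wells was read as CellTiter-Glo luminescence after 30 min at room temperature.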

[9] = qHTS assay to identify small molecule agonists of the NFkB signaling pathway (AID 1159509; active = well fitted curve in the direction sought with a large enough effect in the signal ratio in the repeat runs, not every such curve was filed as active; the % refers to the signal ratio; also: series mostly up to about 61 µM; % is scaled to controls: 0 for no effect and ±100 for the full control effect)
In short: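 After overnight attachment, reporter cells received test compounds, DMSO or positive controls and were incubated 5 hr at 37 C. FRET substrate was then added for 1.5 hr at room temperature before dual-emission fluorescence reading.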

[10] = qHTS assay to identify small molecule agonists of the NFkB signaling pathway - cell viability counter screen (AID 1159515; calls by dose curve; also: series mostly up to about 61 µM; % is scaled to controls: 0 for no effect and ±100 for the full control effect; nearly all actives have a fitted effect of over 55% in size)
In short: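 Luminescence from CellTiter-Glo (30 min, room temperature) gives viability, measured in the same wells as the beta-lactamase reporter read. Cells were NFkB-bla ME-180, 2,000 per well, treated 5 hr with compounds.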

[11] = qHTS assay to identify small molecule agonists of the endoplasmic reticulum stress response signaling pathway (AID 1159516; active = well fitted activation curve with a large enough effect in the signal ratio in the repeat runs, not every such curve was filed as active; the % refers to the signal ratio; also: % is scaled to controls: 0 for no effect and ±100 for the full control effect)
In short: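 Read-out is beta-lactamase cleavage of a FRET substrate (405 nm excitation; 460 and 530 nm emissions) in ESRE-bla HeLa cells after a 5 hr compound exposure at 37 C. Substrate incubation ran 2 hr at room temperature.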

[12] = qHTS assay to identify small molecule agonists of the endoplasmic reticulum stress response signaling pathway - cell viability counter screen (AID 1159517; calls by dose curve)
In short: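 Cells, HeLa ESRE-bla; density, 1,500/well; dosing, 5 hr at 37 C, 5% CO2; readout, CellTiter-Glo luminescence after 30 min RT.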

[13] = qHTS assay to identify small molecule antagonists of the retinoid-related orphan receptor gamma (ROR-gamma) signaling pathway - cell viability counter screen (AID 1159520)
In short: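 Cytotoxicity was read from cellular ATP (CellTiter-Glo luminescence) after 16 hr at 37 C with 1 uM doxycycline induction. The inducer was added 2 hr after compound transfer to Tet-on ROR gamma CHO cells.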

[14] = target: Nuclear receptor ROR-gamma (Homo sapiens) (UniProt P51449); experiment: qHTS assay to identify small molecule antagonists of the retinoid-related orphan receptor gamma (ROR-gamma) signaling pathway (AID 1159521)
In short: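 Tet-on ROR-gamma CHO cells with ROR response element-luciferase reporter; compounds added 2 hr before 1 uM doxycycline induction, then 16 hr at 37 C. Antagonism scored as decreased ONE-Glo luminescence.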

[15] = qHTS assay to identify small molecule agonists of the AP-1 signaling pathway - cell viability counter screen (AID 1159525; calls by dose curve; also: nearly all actives have a fitted effect of over 55% in size)
In short: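 Luminescent ATP readout (Cell Titer Glo, 30 min RT), normalised to DMSO and tetra n-octyl ammonium bromide controls. Cells were ME-180 AP-1-bla in 0.5% dialyzed FBS Opti-MEM, with a 5 h, 37 °C compound exposure.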

[16] = qHTS assay to identify small molecule agonists of the AP-1 signaling pathway (AID 1159526; calls by dose curve; also: % is scaled to controls: 0 for no effect and ±100 for the full control effect)
[17] = target: Bile acid receptor (Homo sapiens) (UniProt Q96RI1); experiment: qHTS assay to identify small molecule antagonists of the farnesoid-X-receptor (FXR) signaling pathway (AID 743217; active = well fitted inhibition curve with a large enough effect in the signal ratio in the repeat runs, not every such curve was filed as active; the % refers to the signal ratio; also: % is scaled to controls: 0 for no effect and ±100 for the full control effect)
Bile acid receptor (Homo sapiens), sequence (Q96RI1 whole entry, looked up): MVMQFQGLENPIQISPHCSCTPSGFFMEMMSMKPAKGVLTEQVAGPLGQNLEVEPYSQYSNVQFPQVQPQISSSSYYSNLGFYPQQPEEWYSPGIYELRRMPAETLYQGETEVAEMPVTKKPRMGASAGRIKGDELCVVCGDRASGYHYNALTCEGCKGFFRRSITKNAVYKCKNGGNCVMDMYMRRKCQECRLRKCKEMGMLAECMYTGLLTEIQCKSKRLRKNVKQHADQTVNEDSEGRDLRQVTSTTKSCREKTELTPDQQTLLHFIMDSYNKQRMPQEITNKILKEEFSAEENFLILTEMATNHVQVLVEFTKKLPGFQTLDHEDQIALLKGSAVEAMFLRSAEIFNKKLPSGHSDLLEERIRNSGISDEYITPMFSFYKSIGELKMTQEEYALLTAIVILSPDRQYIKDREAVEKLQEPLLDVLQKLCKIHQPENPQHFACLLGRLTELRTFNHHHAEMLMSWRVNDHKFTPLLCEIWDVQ
In short: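 HEK 293T FXR-UAS-bla, 5000 cells/well; compound + CDCA 50 uM final; 16 h, 37 °C; B/G FRET substrate 2 h RT; fluorescence.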

[18] = target: Bile acid receptor (Homo sapiens) (UniProt Q96RI1); experiment: qHTS assay to identify small molecule agonists of the farnesoid-X-receptor (FXR) signaling pathway (AID 743220; active = well fitted activation curve with a large enough effect in the signal ratio in the repeat runs, not every such curve was filed as active; the % refers to the signal ratio; also: % is scaled to controls: 0 for no effect and ±100 for the full control effect)
In short: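 Beta-lactamase reporter under UAS control in GeneBLAzer FXR HEK 293T cells (5000/well) measured with LiveBLAzer FRET substrate after 2 h at room temperature. Compound exposure lasted 16 h at 37C.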

[19] = target: Vitamin D3 receptor (Homo sapiens) (UniProt P11473); experiment: qHTS assay to identify small molecule antagonists of the vitamin D receptor (VDR) signaling pathway (AID 743223; active = well fitted inhibition curve with a large enough effect in the signal ratio in the repeat runs, not every such curve was filed as active; the % refers to the signal ratio; also: % is scaled to controls: 0 for no effect and ±100 for the full control effect)
In short: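 VDR-bla cells were treated with compound plus 3 nM final 1alpha,25-dihydroxyvitamin D3 for 16 h at 37C. Beta-lactamase reporter read by B/G FRET substrate fluorescence after 2 h at room temperature. qHTS format.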

[20] = qHTS assay to identify small molecule agonists of the peroxisome proliferator-activated receptor delta (PPARd) signaling pathway - cell viability counter screen (AID 743211); also: % is scaled to controls: 0 for no effect and ±100 for the full control effect; nearly all actives have a fitted effect of over 55% in size
In short: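 PPARd-bla HEK293H cells (3000/well) were pre-incubated 5 h at 37 C, then exposed to compound for 17 h at 37 C. After 2 h with LiveBLAzer substrate, CellTiter-Glo was added to the same wells; luminescence read after 30 min at room temperature.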

CC(C)c1ccc(C=O)cc1
inactive: outcome [1] | outcome [2] | outcome [3] | outcome [4] | outcome [5] | outcome [6] | outcome [7] | outcome [8] | outcome [9] | outcome [10] | outcome [11] | outcome [12] | outcome [13] | outcome [14] | outcome [15] | outcome [16]

CCCCCCCCCCCCCCC(=O)NC(CO)CCCCCCCCCCCCCC (configuration not stated)
inactive: outcome [1] | outcome [17] | outcome [4] | outcome [18] | outcome [6] | outcome [19] | outcome [8] | outcome [9] | outcome [10] | outcome [11] | outcome [12] | outcome [13] | outcome [14] | outcome [15] | outcome [16]

CC1CCc2c(N3CCC(O)CC3)c(F)cc3c(=O)c(C(=O)O)cn1c23 (configuration not stated)
inactive: outcome [1] | outcome [2] | outcome [3] | outcome [4] | outcome [5] | outcome [19] | outcome [7] | outcome [8] | outcome [9] | outcome [10] | outcome [11] | outcome [12] | outcome [13] | outcome [14] | outcome [15] | outcome [16]

CSc1cnccn1
inactive: outcome [20] | outcome [1] | outcome [2] | outcome [3] | outcome [17] | outcome [4] | outcome [18] | outcome [5] | outcome [6] | outcome [19] | outcome [7] | outcome [8] | outcome [9] | outcome [10] | outcome [12] | outcome [13] | outcome [14] | outcome [15] | outcome [16]

COc1nc(N)nc2nc[nH]c12
inactive: outcome [1] | outcome [2] | outcome [3] | outcome [4] | outcome [5] | outcome [9] | outcome [10] | outcome [11] | outcome [12] | outcome [13] | outcome [14] | outcome [15] | outcome [16]

O=C1c2ccccc2C(=O)c2cc(Cl)ccc21
inactive: activity change, negative = cytotoxicity [20] -0.0176% [at 5.95 µM] | activation [1] -1.6% [at 5.95 µM] | viability change, negative = cytotoxic [2] 3.97% [at 6.26 µM] | ratio activity, negative = inhibition [3] 5.48% [at 6.26 µM] | activity change, negative = inhibition [17] -1.25% [at 5.95 µM] | viability change, negative = cytotoxic [4] -3.87% [at 5.95 µM] | activation [18] 0.306% [at 5.95 µM] | activity change, negative = cytotoxicity [5] -3.54% [at 5.95 µM] | activation [6] -5.27% [at 6.01 µM] | activity change, negative = inhibition [19] -12.7% [at 6.95 µM] | activity change, negative = cytotoxicity [7] -4.49% [at 5.95 µM] | viability change, negative = cytotoxic [8] -4.02% [at 6.95 µM] | activation [9] -0.467% [at 6.95 µM] | activity, negative = cytotoxic [10] 13.9% [at 6.95 µM] | activity change, negative = cytotoxicity [12] 0.196% [at 6.95 µM] | activity, negative = cytotoxicity [13] 5.88% [at 8.39 µM] | activity change, negative = inhibition [14] 38.6% [at 8.39 µM] | viability change, negative = cytotoxic [15] 1.45% [at 6.97 µM] | activation [16] -9.9% [at 6.97 µM]

C[Si]1(C)O[Si](C)(C)O[Si](C)(C)O[Si](C)(C)O[Si](C)(C)O1
inactive: outcome [1] | outcome [2] | outcome [3] | outcome [4] | outcome [5] | outcome [6] | outcome [7] | outcome [8] | outcome [9] | outcome [10] | outcome [11] | outcome [12] | outcome [13] | outcome [14] | outcome [15] | outcome [16]

Cc1ccc(C(C)NC(=O)[C@@H](NC(=O)OC(C)C)C(C)C)cc1 (some centres not stated)
inactive: outcome [1] | outcome [2] | outcome [17] | outcome [4] | outcome [18] | outcome [5] | outcome [8] | outcome [9] | outcome [10] | outcome [11] | outcome [12] | outcome [13] | outcome [14] | outcome [15] | outcome [16]

C=CC(=O)CCCCC
inactive: outcome [1] | outcome [2] | outcome [4] | outcome [5] | outcome [7] | outcome [9] | outcome [10] | outcome [11] | outcome [12] | outcome [13] | outcome [14] | outcome [15] | outcome [16]
